The results in this text go back to PubChem BioAssay (Tox21).

A short description of assay [1]: Caspase-3/7 induction in CHO-K1 cells by small molecules, qHTS cell viability counter screen (AID 1346979). Note: nearly all actives have a fitted effect of over 35% in size. An outline of the steps: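 Cytotoxicity counter screen run in parallel with the caspase-3/7 assay: CHO-K1 cells, 16hr compound treatment at 37C, then CellTiter-Fluor for 1hr before fluorescence reading.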
A short description of assay [2]: Caspase-3/7 induction in CHO-K1 cells by small molecules, qHTS assay (AID 1346980). Note: nearly all actives have a fitted effect of over 15% in size. An outline of the steps:
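Wild-type CHO-K1 cells exposed to compounds for 17hr at 37 C, 5% CO2. Caspase-3/7 activity then measured by Caspase-Glo 3/7 luminescence after 30min at room temperature.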

A short description of assay [3]: Caspase-3/7 induction in HepG2 cells by small molecules, qHTS cell viability counter screen (AID 1346981). Note: nearly all actives have a fitted effect of over 30% in size. The gist of the method: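 Cell viability is measured as a cytotoxicity counter screen alongside the Caspase-Glo 3/7 readout in identical wells. Wild-type HepG2 cells are treated with test compounds for 16 hr at 37 C before CellTiter-Fluor addition and a 1-hr incubation.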
For orientation: qHTS replaces the single test concentration by a dilution series.

In assay [4] the target is Nuclear receptor subfamily 1 group I member 2 (Homo sapiens) (UniProt O75469). Description: Human pregnane X receptor (PXR) small molecule agonists, qHTS assay (AID 1346982). Note: nearly all actives have a fitted effect of over 35% in size. An outline of the steps: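 Cells: HepG2 stably carrying PXR-Luc. Medium held 5% charcoal-stripped FBS. Compounds in DMSO added after 5 hr plating, incubated 24 hr, then luminescence quantified with ONE-Glo.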
Chain of Nuclear receptor subfamily 1 group I member 2 (Homo sapiens) (O75469 whole entry, looked up): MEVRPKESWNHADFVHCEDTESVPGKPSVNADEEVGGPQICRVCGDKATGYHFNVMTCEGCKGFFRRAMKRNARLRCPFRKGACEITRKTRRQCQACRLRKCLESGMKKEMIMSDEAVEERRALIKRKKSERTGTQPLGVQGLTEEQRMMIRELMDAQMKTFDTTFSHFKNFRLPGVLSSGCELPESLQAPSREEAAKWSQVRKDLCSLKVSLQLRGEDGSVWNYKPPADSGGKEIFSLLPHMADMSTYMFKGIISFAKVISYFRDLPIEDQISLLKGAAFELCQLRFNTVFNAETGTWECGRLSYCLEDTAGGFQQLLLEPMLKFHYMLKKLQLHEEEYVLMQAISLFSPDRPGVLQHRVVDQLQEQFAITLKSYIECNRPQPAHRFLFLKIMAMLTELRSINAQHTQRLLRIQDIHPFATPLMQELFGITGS

Assay [5] deals with Cytochrome P450 2C19 (Homo sapiens) (UniProt P33261). Nature of the assay: Cytochrome P450 Family 2 Subfamily C Member 19 (CYP2C19) small molecule antagonists: luciferase reporter qHTS assay (AID 1671197). Note: nearly all actives have a fitted effect of over 65% in size. An outline of the steps: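 Light output is proportional to CYP2C19 activity: proluciferin substrate is converted to luciferin, then detected by a luciferin detection reagent that also stops the 1 h, 37C NADPH-driven reaction. Ketoconazole serves as positive control.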
Chain of Cytochrome P450 2C19 (Homo sapiens) (P33261 whole entry, looked up): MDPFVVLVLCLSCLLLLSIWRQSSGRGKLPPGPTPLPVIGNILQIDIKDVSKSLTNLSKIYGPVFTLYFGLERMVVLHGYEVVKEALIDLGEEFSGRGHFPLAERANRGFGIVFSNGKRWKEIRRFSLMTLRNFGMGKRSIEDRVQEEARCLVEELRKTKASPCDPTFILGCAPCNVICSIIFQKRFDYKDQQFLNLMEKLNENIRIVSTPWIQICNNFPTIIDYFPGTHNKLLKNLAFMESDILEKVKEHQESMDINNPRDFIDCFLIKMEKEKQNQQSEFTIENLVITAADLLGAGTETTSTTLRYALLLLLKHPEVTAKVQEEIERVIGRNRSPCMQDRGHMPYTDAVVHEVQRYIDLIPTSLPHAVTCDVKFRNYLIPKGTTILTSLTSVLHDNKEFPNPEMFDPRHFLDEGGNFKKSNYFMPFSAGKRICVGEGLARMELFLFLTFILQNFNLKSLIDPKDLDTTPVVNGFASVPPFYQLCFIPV
(In general: A reporter such as luciferase makes a cellular process visible.)

Assay [6] addresses Cytochrome P450 2C9 (Homo sapiens) (UniProt P11712). Nature of the assay: Cytochrome P450 Family 2 Subfamily C Member 9 (CYP2C9) small molecule antagonists: luciferase reporter qHTS assay (AID 1671198). Note: nearly all actives have a fitted effect of over 50% in size. The gist of the method:
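P450-Glo proluciferin substrate with CYP2C9 enzyme; 10 min RT preincubation, then NADPH regeneration 1 h at 37C; luciferin detection reagent 20 min RT, luminescence in relative luminescence units.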

The target of assay [7] is Cytochrome P450 2D6 (Homo sapiens) (UniProt P10635). Nature of the assay: Cytochrome P450 Family 2 Subfamily D Member 6 (CYP2D6) small molecule antagonists: luciferase reporter qHTS assay (AID 1671196). Note: nearly all actives have a fitted effect of over 50% in size. The gist of the method:
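Enzyme and proluciferin substrate were first combined with test chemical for 10 min at room temperature. Adding NADPH regeneration solution started a 1 h reaction, stopped with luciferin detection reagent and read by luminescence 20 min later.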

Molecules are shown by their SMILES. Where “and” joins values, the source holds several entries; their conditions need not be identical. Equal entries are not always repeated. Records with an inconclusive call do not appear. Calls of active or inactive are those of the source. Calls come from the whole dose curve; as a rule, active = well fitted curve in the direction sought with a large enough effect in the repeat runs; inconclusive = weak or mixed curves; inactive = no such curve, though single readings can be large; an effect the other way counts as inactive or inconclusive.
Potency is the fitted concentration of half-maximal effect.

Chain of Cytochrome P450 2D6 (Homo sapiens) (P10635 whole entry, looked up): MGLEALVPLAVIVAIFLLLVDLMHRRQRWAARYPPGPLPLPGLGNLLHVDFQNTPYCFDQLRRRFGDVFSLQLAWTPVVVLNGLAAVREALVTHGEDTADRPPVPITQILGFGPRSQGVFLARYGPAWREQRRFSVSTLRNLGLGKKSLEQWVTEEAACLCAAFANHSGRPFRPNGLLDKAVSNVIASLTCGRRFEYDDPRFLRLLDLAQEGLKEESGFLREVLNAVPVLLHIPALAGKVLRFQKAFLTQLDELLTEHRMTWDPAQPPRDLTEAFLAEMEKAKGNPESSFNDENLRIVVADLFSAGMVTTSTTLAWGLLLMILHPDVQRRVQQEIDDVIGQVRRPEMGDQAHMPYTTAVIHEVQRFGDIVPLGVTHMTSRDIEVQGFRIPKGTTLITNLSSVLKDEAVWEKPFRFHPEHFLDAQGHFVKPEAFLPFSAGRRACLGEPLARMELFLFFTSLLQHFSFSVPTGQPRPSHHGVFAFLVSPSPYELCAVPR
Chain of Cytochrome P450 2C9 (Homo sapiens) (P11712 whole entry, looked up): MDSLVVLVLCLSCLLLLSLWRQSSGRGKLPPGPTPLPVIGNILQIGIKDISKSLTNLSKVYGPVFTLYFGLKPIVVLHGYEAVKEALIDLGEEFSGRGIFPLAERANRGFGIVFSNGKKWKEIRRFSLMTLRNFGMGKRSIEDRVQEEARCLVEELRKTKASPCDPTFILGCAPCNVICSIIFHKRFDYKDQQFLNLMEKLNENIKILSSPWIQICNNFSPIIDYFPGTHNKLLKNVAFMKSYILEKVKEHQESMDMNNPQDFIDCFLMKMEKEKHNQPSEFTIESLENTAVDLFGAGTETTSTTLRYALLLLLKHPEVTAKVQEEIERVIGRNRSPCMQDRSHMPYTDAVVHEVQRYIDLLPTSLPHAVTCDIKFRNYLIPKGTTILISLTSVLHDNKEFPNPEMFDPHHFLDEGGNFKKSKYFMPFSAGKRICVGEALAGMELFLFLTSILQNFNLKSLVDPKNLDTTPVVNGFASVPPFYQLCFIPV

Take `Oc1cccc(-c2c3nc(c(-c4cccc(O)c4)c4ccc([nH]4)c(-c4cccc(O)c4)c4nc(c(-c5cccc(O)c5)c5ccc2[nH]5)CC4)C=C3)c1`: the Potency is 13.3 µM (active) in assay [1], 13.3 µM (active) in assay [3], 38.9 µM (active) in assay [5] and 13.8 µM (active) in assay [6]. Moreover, the Potency result in assay [2] and in assay [4] was “inactive” each time.
Turning to `O=[N+]([O-])c1ccccc1Nc1ccccc1`, the Potency entry in assay [1], in assay [2] and in assay [3] was “inactive” in each case. The Potency in assay [4] is 48.3 µM (active); in assay [5] it was 19.9 µM (active); in assay [6] it was 39.7 µM (active).
In the case of `O=S1(=O)CC(Cl)(Cl)C(Cl)(Cl)C1`, the Potency in assay [1] is 0.686 µM (active); in assay [2], 0.486 µM (active); in assay [3], 17.2 µM (active); in assay [4], 0.545 µM (active); in assay [5], 35.6 µM (active); in assay [6], 22.4 µM (active). Besides, the Potency entry in assay [7] was “inactive”.
As to `CC(C)(C)C1CCC(CC2=C(O)c3ccccc3C(=O)C2=O)CC1` (stereo not drawn), the Potency in assay [1] is 9.44 µM (active); in assay [3], 11.9 µM (active); in assay [4], 29.8 µM (active); in assay [6] it was 1.95 µM (active). Besides, the Potency entry in assay [2], in assay [7] and in assay [5] was “inactive” in each case.
For `Cc1[nH]nc2c1N=C(c1ccccc1Cl)c1cc([N+](=O)[O-])ccc1N2`, the Potency in assay [1] is 21.7 µM (active); in assay [2], 19.3 µM (active); in assay [3] it was 19.3 µM (active); in assay [4] it was 6.11 µM (active); in assay [5], 17.8 µM (active); in assay [6] it was 15.9 µM (active).
Consider `CCCCCCCCCOC(=O)c1ccc(O)cc1`, for which the Potency in assay [1] is 53.7 µM (active); in assay [3] it was 60.3 µM (active); in assay [5] it was 1.97 µM (active); in assay [6], 6.24 µM (active). The Potency entry in assay [2] and in assay [4] was “inactive” in each case.
For the molecule `CCCCCCCCCCCCCC[P+](CCCC)(CCCC)CCCC` (tested in a mixture with another compound), the Potency in assay [1] was 7.74 µM (active); in assay [3], 24.5 µM (active); in assay [4], 7.74 µM (active); in assay [7], 0.113 µM (active); in assay [6] it was 11.3 µM (active). Also, in assay [2], the Potency result was “inactive”.
Take `CCN(Cc1cccnc1)C(=O)c1cccc(Cl)c1[C@]1(C)C(=O)N(Cc2ccc(OC)cc2OC)c2ccc(Cl)cc21`: the Potency in assay [1] was 20.3 µM (active); in assay [3] it was 45.4 µM (active); in assay [4], 20.3 µM (active); in assay [7], 18.7 µM (active); in assay [5] it was 1.32 µM (active); in assay [6], 1.87 µM (active). Also, the Potency entry in assay [2] was “inactive”.
Regarding `CNC(=O)c1ccccc1`, the Potency result in assay [1], in assay [2], in assay [3], in assay [4], in assay [5] and in assay [6] was “inactive” throughout.
For `ON=C1CCCC1`, the Potency result in assay [1], in assay [2], in assay [3] and in assay [4] was “inactive” each time. In addition, the Potency in assay [5] was 32.8 µM (active); in assay [6], 41.3 µM (active).
As for `CCN(C(=O)c1cc(C)cc(OC[C@H](C)Nc2ccncc2)c1)C(C)C`, the Potency result in assay [1], in assay [2] and in assay [3] was “inactive” in each case. Also, the Potency in assay [4] is 17 µM (active); in assay [7], 22.2 µM (active); in assay [6], 7.02 µM (active).
With `C[n+]1ccn(Cc2ccccc2)c1`, the Potency result in assay [1], in assay [2], in assay [3], in assay [5] and in assay [6] was “inactive” in each case. In assay [4], the Potency was 30.5 µM (active).
For the molecule `O=C(Nc1cccc([N+](=O)[O-])c1)c1cc2ccccc2cc1O`, the Potency was 4.33 µM (active) in assay [1]; 6.11 µM (active) in assay [3]; 6.11 µM (active) in assay [4]; 25.2 µM (active) in assay [7]; 79.6 µM (active) in assay [5]; 17.8 µM (active) in assay [6]. Besides, the Potency entry in assay [2] is “inactive”.
Take `COC(=O)c1cc(Cl)ccc1OC`: the Potency entry in assay [1], in assay [2], in assay [3], in assay [4], in assay [5] and in assay [6] was “inactive” each time.
In the case of `CCCCCCCC(=O)[O-].CCCCCCCC(=O)[O-].[Zn+2]`, the Potency entry in assay [1], in assay [2], in assay [3], in assay [4], in assay [5] and in assay [6] was “inactive” throughout.
For `CCc1cc(Cc2cc(CC)cc(C(C)(C)C)c2O)c(O)c(C(C)(C)C)c1`, the Potency was 38.6 µM (active) in assay [1]; 54.5 µM (active) in assay [2]; 54.5 µM (active) in assay [3]; 0.686 µM (active) in assay [4]; 3.17 µM (active) in assay [6]. Also, in assay [7], the Potency result was “inactive”.
As for `CSc1ccc(/C=C2/C(C)=C(CC(=O)O)c3cc(F)ccc32)cc1`, the Potency entry in assay [1], in assay [2], in assay [3], in assay [4] and in assay [7] was “inactive” throughout. Besides, the Potency in assay [5] is 17.4 µM (active); in assay [6], 24.5 µM (active).
In the case of `Oc1ccc(Cl)cc1Sc1cc(Cl)ccc1O`, the Potency in assay [1] was 30.6 µM (active); in assay [3], 38.5 µM (active); in assay [4], 27.3 µM (active); in assay [5], 1.26 µM (active) and 1.55 µM (active); in assay [6], 10 µM (active) and 7.76 µM (active). The Potency result in assay [2] and in assay [7] was “inactive” each time.
Take `Nc1c(Cl)cc(Cl)cc1Cl`: the Potency entry in assay [1], in assay [2], in assay [3], in assay [4], in assay [7] and in assay [5] was “inactive” each time. The Potency entry in assay [6] is “inactive”.
As to `CCCC/C=C/CCCCO`, the Potency entry in assay [1], in assay [2], in assay [3], in assay [4] and in assay [5] was “inactive” throughout. Also, the Potency in assay [6] is 71 µM (active).
As to `C1CCCC1`, the Potency entry in assay [1], in assay [2], in assay [3], in assay [4] and in assay [6] was “inactive” throughout. The Potency in assay [7] was 34.8 µM (active).
